According to PubChem BioAssay AID1159580 (chemical genetic matrix, 2015):
In all, about 5,500 compounds went through this assay and about 2,000 (36%) were called active. Roughly 18% stayed inconclusive and do not appear here. No stated cut-off is given here; in the data, active means normalized growth mostly below about 0.91 (no sharp cut-off); inconclusive means no clear call, values can overlap the other calls; inactive means mostly above about 0.92. The list shows a part of the results.

Assay: chemical genetic growth profiling, strain panel (AID 1159580);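 further: tested at 20 µM; growth read once vehicle control cultures reached saturation at 30 °C; 1 = growth at the plate median or of vehicle wells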
Settings: S. cerevisiae deletion strains, growth OD
[1] = locus YAL021C, strain ccr4, stronger effect = lower value
[2] = locus YAL026C, strain drs2, stronger effect = lower value
[3] = locus YAL030W, strain snc1, stronger effect = lower value
[4] = locus YBL061C, strain skt5, stronger effect = lower value
[5] = locus YBR009C, strain hhf1, stronger effect = lower value
[6] = locus YBR023C, strain chs3, stronger effect = lower value
[7] = locus YBR171W, strain sec66, stronger effect = lower value
[8] = locus YBR231C, strain swc5, stronger effect = lower value
[9] = locus YBR279W, strain paf1, stronger effect = lower value
[10] = locus YCL011C, strain gbp2, stronger effect = lower value
[11] = locus YCL016C, strain dcc1, stronger effect = lower value
[12] = locus YCL069W, strain vba3, stronger effect = lower value
[13] = locus YCR088W, strain abp1, stronger effect = lower value
[14] = locus YDL005C, strain med2, stronger effect = lower value
[15] = locus YDL040C, strain nat1, stronger effect = lower value
[16] = locus YDR001C, strain nth1, stronger effect = lower value
[17] = locus YDR069C, strain doa4, stronger effect = lower value
[18] = locus YDR137W, strain rgp1, stronger effect = lower value
[19] = locus YDR159W, strain sac3, stronger effect = lower value
[20] = locus YDR297W, strain sur2, stronger effect = lower value
[21] = locus YDR334W, strain swr1, stronger effect = lower value
[22] = locus YDR335W, strain msn5, stronger effect = lower value
[23] = locus YDR392W, strain spt3, stronger effect = lower value
[24] = locus YEL003W, strain gim4, stronger effect = lower value
[25] = locus YEL037C, strain rad23, stronger effect = lower value
[26] = locus YEL061C, strain CIN8 (second series), stronger effect = lower value
[27] = locus YER015W, strain faa2, stronger effect = lower value
[28] = locus YER016W, strain bim1, stronger effect = lower value
[29] = locus YER111C, strain swi4, stronger effect = lower value
[30] = locus YER155C, strain BEM2 (second series), stronger effect = lower value
[31] = locus YFR010W, strain ubp6, stronger effect = lower value
[32] = locus YGL167C, strain pmr1, stronger effect = lower value
[33] = locus YGL173C, strain kem1, stronger effect = lower value
[34] = locus YGL227W, strain vid30, stronger effect = lower value
[35] = locus YGL240W, strain doc1, stronger effect = lower value
[36] = locus YGL253W, strain hxk2, stronger effect = lower value
[37] = locus YHR013C, strain ard1, stronger effect = lower value
[38] = locus YHR027C, strain rpn1, stronger effect = lower value
[39] = locus YHR030C, strain SLT2, stronger effect = lower value
[40] = locus YHR079C, strain IRE1, stronger effect = lower value
[41] = locus YHR142W, strain chs7, stronger effect = lower value
[42] = locus YJL092W, strain hpr5, stronger effect = lower value
[43] = locus YJL095W, strain BCK1 (second series), stronger effect = lower value
[44] = locus YJL095W, strain BCK1, stronger effect = lower value
[45] = locus YJL115W, strain asf1, stronger effect = lower value
[46] = locus YJL129C, strain trk1, stronger effect = lower value
[47] = locus YJL154C, strain vps35, stronger effect = lower value
[48] = locus YJL164C, strain tpk1, stronger effect = lower value
[49] = locus YJL166W, strain qcr8, stronger effect = lower value
[50] = locus YJL187C, strain SWE1, stronger effect = lower value
[51] = locus YJR066W, strain TOR1, stronger effect = lower value
[52] = locus YKL160W, strain elf1, stronger effect = lower value
[53] = locus YKR026C, strain gcn3, stronger effect = lower value
[54] = locus YKR091W, strain srl3, stronger effect = lower value
[55] = locus YLL001W, strain dnm1, stronger effect = lower value
[56] = locus YLL026W, stronger effect = lower value
[57] = locus YLL041C, strain sdh2, stronger effect = lower value
[58] = locus YLR027C, strain aat2, stronger effect = lower value
[59] = locus YLR221C, strain rsa3, stronger effect = lower value
[60] = locus YLR258W, strain gsy2, stronger effect = lower value
[61] = locus YLR262C, strain YPT6 (second series), stronger effect = lower value
[62] = locus YLR320W, strain mms22, stronger effect = lower value
[63] = locus YLR342W, strain FKS1, stronger effect = lower value
[64] = locus YLR357W, strain rsc2, stronger effect = lower value
[65] = locus YLR370C, strain arc18, stronger effect = lower value
[66] = locus YLR384C, strain iki3, stronger effect = lower value
[67] = locus YML120C, strain ndi1, stronger effect = lower value
[68] = locus YMR058W, strain fet3, stronger effect = lower value
[69] = locus YMR125W, strain sto1, stronger effect = lower value
[70] = locus YMR129W, stronger effect = lower value
[71] = locus YMR205C, strain PFK2, stronger effect = lower value
[72] = locus YMR231W, strain pep5, stronger effect = lower value
[73] = locus YNL071W, strain lat1, stronger effect = lower value
[74] = locus YNL183C, strain NPR1, stronger effect = lower value
[75] = locus YNL209W, strain ssb2, stronger effect = lower value
[76] = locus YNL248C, strain rpa49, stronger effect = lower value
[77] = locus YNL322C, strain KRE1 (second series), stronger effect = lower value
[78] = locus YNR049C, strain mso1, stronger effect = lower value
[79] = locus YOR001W, strain rrp6, stronger effect = lower value
[80] = locus YOR070C, strain gyp1, stronger effect = lower value
[81] = locus YOR080W, strain dia2, stronger effect = lower value
[82] = locus YOR083W, strain WHI5, stronger effect = lower value
[83] = locus YOR106W, strain vam3, stronger effect = lower value
[84] = locus YOR231W, strain MKK1, stronger effect = lower value
[85] = locus YOR265W, strain rbl2, stronger effect = lower value
[86] = locus YOR270C, strain vph1, stronger effect = lower value
[87] = locus YOR290C, strain snf2, stronger effect = lower value
[88] = locus YPL051W, strain arl3, stronger effect = lower value
[89] = locus YPL078C, strain atp4, stronger effect = lower value
[90] = locus YPL106C, strain sse1, stronger effect = lower value
[91] = locus YPL240C, strain hsp82, stronger effect = lower value
[92] = locus YPL256C, strain CLN2, stronger effect = lower value

Measured: normalized growth

NCCC1CCCC(CCN)N1 (stereo not drawn)
inactive: locus YAL013W, strain DEP1, stronger effect = lower value 1.01 | locus YAL040C, strain CLN3, stronger effect = lower value 1.01 | locus YCL061C, strain MRC1 (second series), stronger effect = lower value 1.01 | locus YDR363W, strain ESC2, stronger effect = lower value 1.01 | locus YER002W, strain NOP16, stronger effect = lower value 0.995 | locus YGR078C, strain PAC10, stronger effect = lower value 1.02 | locus YGR229C, strain SMI1, stronger effect = lower value 1.01 | locus YJR075W, strain HOC1, stronger effect = lower value 1.01 | locus YNL153C, strain GIM3, stronger effect = lower value 1.01 | locus YNL175C, strain NOP13, stronger effect = lower value 1 | locus YNL197C, strain WHI3, stronger effect = lower value 1 | locus YNL224C, strain SQS1, stronger effect = lower value 1 | locus YOR083W, strain WHI5 (second series), stronger effect = lower value 1.01 | locus YPL055C, strain LGE1, stronger effect = lower value 1.02 | locus YPL241C, strain CIN2, stronger effect = lower value 1.01

COc1ccc2nc(S(=O)Cc3ncc(C)c(OC)c3C)[nH]c2c1 (stereo not drawn)
inactive: [2] 1 | [3] 1.02 | [4] 1.01 | [6] 0.957 | [7] 1.02 | [8] 0.953 | [10] 1.01 | [11] 0.962 | locus YCL061C, strain MRC1, stronger effect = lower value 1.01 | [12] 1.02 | [13] 1.02 | [14] 1.02 | [15] 1.02 | [16] 1.02 | [18] 0.907 | [19] 0.975 | locus YDR195W, strain ref2 1.02 | [20] 1.01 | [21] 1.01 | [22] 1 | [24] 1.01 | [25] 1.02 | [26] 1.02 | [27] 0.987 | [28] 1.02 | [29] 1.02 | [31] 0.999 | [32] 1.02 | [33] 1.01 | [34] 1.02 | [35] 0.934 | [36] 1.01 | [38] 1.01 | [40] 0.885 | [41] 1.01 | [42] 1.02 | [43] 1.02 | [45] 1.02 | [46] 0.994 | [47] 1.02 | [48] 0.942 | [49] 0.911 | [50] 0.998 | [51] 0.879 | [52] 0.941 | [53] 1.01 | [54] 1.02 | [55] 1.01 | [56] 0.983 | [57] 1.02 | [58] 0.948 | [60] 0.989 | [63] 1.01 | [64] 1 | [65] 1.02 | [66] 1.03 | [67] 0.975 | [68] 0.999 | [69] 1.01 | [70] 1.03 | [71] 0.915 | [72] 1.01 | [74] 0.86 | [75] 0.98 | [76] 1.02 | [77] 1.03 | [78] 1.02 | [79] 0.996 | [81] 1.01 | [82] 0.984 | [84] 1.04 | [85] 0.995 | [86] 0.994 | [87] 0.991 | [89] 0.989 | [90] 1 | [91] 1.01 | [92] 0.988
active: [1] 0.795 | [5] 0.907 | [9] 0.913 | [17] 0.812 | [23] 0.556 | [30] 0.812 | [37] 0.753 | [39] 0.791 | [44] 0.752 | [59] 0.904 | [61] 0.857 | [62] 0.765 | [73] 0.702 | [80] 0.897 | [83] 0.857 | [88] 0.846

COc1ccnc(CS(=O)c2nc3ccc(OC(F)F)cc3[nH]2)c1OC (stereo not drawn)
inactive: [1] 0.993 | [2] 1.04 | [3] 1.02 | [4] 1.04 | [5] 0.991 | [6] 1.04 | [7] 1.03 | [8] 1.01 | [9] 1.04 | [10] 1.02 | [11] 1.03 | [12] 1.02 | [13] 1.03 | [14] 1.02 | [15] 1.03 | [16] 1.02 | [17] 1.02 | [18] 1.05 | [19] 0.94 | locus YDR195W, strain ref2 1.01 | [20] 1.02 | [21] 1.03 | [22] 1.05 | [23] 0.925 | [24] 1.02 | [25] 1.03 | [26] 1.02 | [27] 1.03 | [28] 1.04 | [29] 1.05 | [30] 0.917 | [31] 1.01 | [32] 1.02 | [33] 0.989 | [34] 1.03 | [35] 0.977 | [36] 1.05 | [37] 1.05 | [38] 0.989 | [39] 0.864 | [40] 0.946 | [41] 1.05 | [42] 1.01 | [43] 1.02 | [44] 0.89 | [45] 1.02 | [46] 1.03 | [47] 1.02 | [48] 1 | [49] 0.989 | [50] 1.01 | [51] 0.922 | [52] 1.03 | [53] 1.04 | [54] 1.03 | [55] 0.98 | [56] 1.02 | [57] 1.01 | [58] 1.01 | locus YLR113W, strain HOG1, stronger effect = lower value 0.926 | [59] 0.982 | [60] 1.04 | [61] 1.01 | [62] 0.936 | [63] 1.02 | [64] 1 | [65] 1.03 | [66] 1.01 | [67] 1 | [68] 1.04 | [69] 1.02 | [70] 1.03 | [71] 1.01 | [72] 1.03 | [73] 1.02 | [74] 0.868 | [75] 1.02 | [76] 1.06 | [77] 1.05 | [78] 1.03 | [79] 1 | [80] 1.02 | [81] 1.04 | [82] 0.995 | [83] 1.02 | [84] 0.953 | [85] 1 | [86] 1.2 | [87] 1.06 | [88] 1 | [89] 1.04 | [90] 1.03 | [91] 1.03 | [92] 0.969
